Results as given in PubChem BioAssay (Tox21).
Results filed as inconclusive are left out. A number with no mark means an inactive call. Calls come from the whole dose curve.

Assay: cAMP Responsive Elements (CRE) small molecule agonists, cell-based qHTS assay (AID 1963590)
Conditions: CRE-bla HEK293T, beta-lactamase FRET ratio, 3 h; series mostly up to 92.4 µM; activation: at the top concentration
Description: U.S. Tox21 Program National Center for Advancing Translational Sciences [NCATS] Division of Preclinical Innovation [DPI] U.S. Environmental Protection Agency [EPA] National Institutes of Environmental Health Sciences [NIEHS] National Toxicology Program [NTP] U.S. Food and Drug Administration [FDA] Tox21 Assay Overview: CREB (cyclic-AMP Responsive Element Binding Protein) is a cellular transcription factor. It binds to certain DNA sequences called cAMP Responsive Elements (CRE) and regulates the transcription of the genes. […] This cell line can be used to find agonists/antagonists of the cyclic AMP signaling pathway. The activation of the report gene under culture conditions can be detected by fluorescence intensity. This cell line has been used to screen the Tox21 10K compound library to identify agonists that induce oxidative stress.
Tox21 Assay Protocol Summary: CRE-bla Hek 293T cells were suspended in assay medium (DMEM containing 10% dialyzed FBS, 0.1 mM NEAA, 1 mM sodium pyruvate and 25 mM HEPES) and dispensed at 2,000 cells/5 uL /well into 1536-well black wall/clear bottom plates using a Multidrop Combi (ThermoFisher Scientific, Waltham, MA) dispenser. After the assay plates were incubated at 37 C/5% CO2 for 18 hrs, 23 nL of compounds dissolved in DMSO, positive controls or DMSO only was transferred to the assay plate by a pintool workstation (Kalypsys, San Diego, CA). After the plates were incubated at 37 C/5% CO2 for 3 hrs, 1 uL of LiveBLAzer B/G FRET substrate (Invitrogen, Carlsbad, CA) was added to each well using Bioraptr Flying Reagent Dispenser (FRD, Aurora Discovery, San Diego, CA). The plates were incubated at room temperature for 2 h.
% is set by controls: 0 for no effect and ±100 for the full control effect.

Row | SMILES | activation
1 | CCCC(=O)C(=O)O | -0.17%
2 | CCCCCCC(=O)OCC | -0.309%
3 | Nc1ccc(S(=O)(=O)Nc2ccccn2)cc1 | 1.11% [at 42.5 µM]
4 | CC(=O)C(C)=O | 0.518%
5 | CCCCC(CC)COC(=O)COc1ccc(Cl)cc1C (stereo not given) | -0.171%
6 | CN(Cc1cc(Br)cc(Br)c1N)C1CCCCC1 | 1.93% [at 42.5 µM]
7 | COc1ccc(C(=O)N2CCN(CC(=O)N3CCOCC3)CC2)cc1 | 0.287% [at 42.5 µM]
8 | CCOC(=O)Cc1cccc2ccccc12 | 1.8%
9 | Nc1ncnc2c1ncn2[C@H]1CC[C@@H](CO)O1 | 2.6%
10 | C=C(C)C(=O)OCCOCC | -0.0711%
11 | COC(=O)c1c(C)cc(O)c(C)c1O | -1.32%
12 | CCN1CCN(c2cc(-c3ccc(F)cc3)c3c(n2)CCCCCC3)CC1 | 0.689% [at 19 µM]
13 | COCCc1ccccn1 | 0.364% [at 42.5 µM]
14 | COCCO | -0.102%
15 | O=C(O)C(=O)Cc1c[nH]c2ccccc12 | -2.32%
16 | O=C1CCCC(=O)C1 | -0.467%
17 | CCCCCCCCOCCCN | -1.28%
18 | O=S(=O)(O)c1ccc(Cl)cc1 | -0.244%
19 | C=COCC1CCC(CO)CC1 (stereo not given) | 0.0346%
20 | C=C[C@@H](C)CCC=C(C)C | 0.326%

Row | SMILES | activation
21 | CC(C)OCC1CO1 (stereo not given) | -0.424%
22 | C[C@@H]1CC[C@@]2(OC1)O[C@H]1C[C@H]3[C@@H]4CC[C@H]5C[C@@H](O)CC[C@]5(C)[C@H]4CC(=O)[C@]3(C)[C@H]1[C@@H]2C | -0.0414% [at 8.39 µM]
23 | CCCCCc1ccc(Cl)cc1 | 1.81%
24 | Nc1cc(C(=O)O)c(O)c(S(=O)(=O)O)c1 | -0.66%
25 | CCN(CC)CCOc1ccc(Cc2ccccc2)cc1 | 1.02% [at 42.5 µM]
26 | CCCCCCCCCCCC(=O)N(CC)CC | 0.0346%
27 | NC(CS)C(=O)O (stereo not given) | 0.785% [at 42.5 µM]
28 | CCOC(=O)Oc1ccc(CCNC(=O)[C@H](CCSC)NC(C)=O)cc1OC(=O)OCC | 0.348% [at 42.5 µM]
29 | COC(=O)CCCC(=O)O | -1.29%
30 | O=C(CCCCC(=O)Nc1c(I)cc(I)c(C(=O)O)c1I)Nc1c(I)cc(I)c(C(=O)O)c1I | 0.0641% [at 42.5 µM]
31 | CCC(CO)(CO)COCC(CC)(CO)CO | 0.327%
32 | CCCCCCCCCCCCCC(=O)OCC(O)CO (stereo not given) | -2.46%
33 | Cc1c(C)c2c(c(C)c1O)CC[C@@](C)(CCC[C@H](C)CCC[C@H](C)CCCC(C)C)O2 | -0.205%
34 | C/C(=C\C(C)CC(C)CC(C)C)C1CC(=O)OC1=O (stereo not given) | 3.01%
35 | COc1ccccc1OC(=O)Oc1ccccc1OC | 0.62% [at 42.5 µM]
36 | Cc1c(C2(c3cc(Br)c(O)c(Br)c3C)OS(=O)(=O)c3ccccc32)cc(Br)c(O)c1Br | -0.833%
37 | COc1ccc(CCC(=O)c2c(O)cc(O[C@@H]3O[C@H](CO)[C@@H](O)[C@H](O)[C@H]3O[C@@H]3O[C@@H](C)[C@H](O)[C@@H](O)[C@H]3O)cc2O)cc1O | -0.32%
38 | O=C(Nc1ccc([N+](=O)[O-])cc1)Nc1ccc([N+](=O)[O-])cc1 | -1.29% [at 42.5 µM]
39 | CCOc1nc2cccc(C(=O)O)c2n1Cc1ccc(-c2ccccc2-c2nn[nH]n2)cc1 | -0.157% [at 42.5 µM]
40 | CC(C(=O)O)c1ccc2c(c1)CC(=O)c1ccccc1S2 (stereo not given) | -1.18% [at 42.5 µM]
